About 79,000 compounds went through this panel and 15% of them were active in at least one assay; those are over-represented in the sample as a whole. Values without a mark were called inactive. Calls of active or inactive are those of the source. Cut-off read from the data, not from the text of the source: active = growth inhibition above about 70%; inactive = the rest. Where a SMILES comes first, the peptide text is derived from it. [ ]: non-standard residue; d: D form. The star is where a group is joined. ξ: configuration not given here. X15 = COc1ccc(C(N*)c2ccc(OC)cc2)cc1; NMeF = CN[C@@H](Cc1ccccc1)C(=O)O; NMeD = CN[C@@H](CC(=O)O)C(=O)O; NMeV = CN[C@H](C(=O)O)C(C)C; ξNMeV = CNC(C(=O)O)C(C)C; Boc = CC(C)(C)OC(=O)*; ξNMeA = CNC(C)C(=O)O; ξV = CC(C)C(N)C(=O)O
What was measured:
[1] = NCI Yeast Anticancer Drug Screen. Data for the rad50 strain (AID 155);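 note: 0% = growth of vehicle-only cultures of the same strain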; settings: S. cerevisiae rad50 strain growth inhibition; at 50.0 µM; hits give high values
Method in brief: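 Genetically altered yeast (DNA repair pathway); compound treatment; growth inhibition vs vehicle ctrl.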

[2] = NCI Yeast Anticancer Drug Screen. Data for the mec2-1 strain (AID 157); settings: S. cerevisiae mec2-1 strain, at 50.0 µM, hits give high values
Method in brief: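 Yeast mec2-1 mutant treated with compound. Readout: growth inhibition vs vehicle controls.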

[3] = NCI Yeast Anticancer Drug Screen. Data for the sgs1 mgt1 strain (AID 161);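 note: 0% = growth of cultures given vehicle only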; settings: S. cerevisiae sgs1 mgt1 strain, at 50.0 µM, hits give high values
Method in brief: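 Test agents were incubated with a DNA-repair-mutant yeast strain. Growth was then read and compared against vehicle-treated controls.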

[4] = NCI Yeast Anticancer Drug Screen. Data for the cln2 rad14 strain (AID 165);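 note: 0% = growth equal to vehicle treated cultures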; settings: S. cerevisiae cln2 rad14 strain, at 50.0 µM, hits give high values
Method in brief: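 cln2 rad14 yeast strain; compound exposure; growth inhibition read vs vehicle controls.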

[5] = NCI Yeast Anticancer Drug Screen. Data for the bub3 strain (AID 167); settings: S. cerevisiae bub3 mutant strain, at 50.0 µM, hits give high values
Method in brief: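 Yeast carrying a defined mutation is treated with each compound, and growth is compared with that of vehicle-exposed cells to give inhibition.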

[6] = NCI Yeast Anticancer Drug Screen. Data for the mlh1 rad18 strain (AID 175); settings: S. cerevisiae mlh1 rad18 strain growth inhibition; at 50.0 µM; hits give high values
Method in brief: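 Yeast w/ defined DNA-repair lesions; compound exposure; growth vs vehicle controls → % inhibition.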

Compound | growth inhibition [1] | growth inhibition [2] | growth inhibition [3] | growth inhibition [4] | growth inhibition [5] | growth inhibition [6]
CC1(C)CC(C)(C)c2c1oc(=O)c1c3c(oc(=O)c21)C(C)(C)CC3(C)C | 15.7% | -9.1% | 12.8% | 35.5% | 26.2% | -9.85%
Nc1nc(N)nc(Cc2ccccc2)n1 | -24.4% | -3.45% | -17.9% | -58.4% | -15% | -57.9%
c1ccc(CSc2nc3ccccc3nc2-c2cccs2)cc1 | -48.7% | -51.9% | -34.5% | -1.85% | -51.9% | -29.8%
C1CSCCSCCCSCCSCCCSCCSCCCSCCSC1 | 21.2% | 20.9% | 45.9% | 13.4% | 21.1% | 44.6%
CC(C)Oc1ccc(C(=O)O)cc1 | 23.6% | 5.05% | 4.75% | -0.15% | -19.1% | 14.1%
Cc1nc(C(=O)O)ccc1O | 3.05% | 16% | -1.05% | -3.2% | 0.45% | 4%
CCN(CC)CCCC(C)NC(=O)c1ccc2c(c1O)C(=O)c1ccccc1C2=O (stereo unspecified) | 64% | -7.75% | 65.6% | 58.5% | 30.1% | 84.6% (active)
Cc1ccc2ccccc2c1CP(=O)(O)O | -18.9% | -11.1% | -10.4% | -10.6% | 15.2% | -31.4%
CSC1=Nc2cccnc2Nc2cscc21 | -9.25% | -6% | 22.1% | 9.65% | -3.8% | 25.1%
O=C(NNc1ccccc1)C1C2CC3OC(=O)C1C3C2 (stereo unspecified) | 54% | 82.1% (active) | 77.6% (active) | 52.4% | 79.8% (active) | 68.5%
CC1C/C(=C\c2ccccc2)C(=O)/C1=C/c1ccccc1 (stereo unspecified) | -3.6% | 17.4% | 7.3% | -6.4% | -2.75% | -15.9%
O=C(COc1ccc(Cl)c(Cl)c1)NCc1ccc(Cl)cc1 | 7.35% | 13.2% | 0.1% | 5.3% | 29.3% | 49.5%
COc1c2c(c(Cc3c4c(c(OC)c5c3OCO5)OC(C)C4)c3c1OCO3)CC(C)O2 (stereo unspecified) | 24.1% | 2.35% | 5.65% | 6.05% | -10.1% | -7.3%
CC(=O)C(C(C)=O)[N+](=O)[O-].CC(=O)C(C(C)=O)[N+](=O)[O-].[Cu] | 17.1% | -2.95% | -6.75% | -40.5% | 23.6% | 10.6%
CC/C=N/Nc1cn[nH]c(=O)c1Cl | -1.3% | 0.1% | 9.85% | 4.85% | -7.75% | -14.9%
COc1ccc2ccc3[nH]c4c(C)cnc(NCCCN(C)C)c4c3c2c1 | 34.8% | 43.2% | 55.9% | 18.9% | 45.9% | 29.1%
O=S1(=O)CC(c2ccccc2)(c2ccccc2)Nc2ccccc21 | -6.55% | -14.8% | 0.45% | -5.65% | -11.3% | -18.1%
CCCCN=C1NC(N)=NC(C)(C)N1 | -0.1% | -0.35% | -0.75% | -37.5% | -13.3% | -18.9%
O=C(NO)/C(CC(=O)c1ccc(O)cc1O)=N\O | 4.05% | -5.5% | -8.65% | -0.7% | -11.2% | 16.9%
CC1(C)OC(=O)N=C1c1ccc(Br)cc1 | 1.4% | -25.6% | -21.1% | 21.8% | -22% | 15.3%
COc1ccc(C2(C(OC)OC)NC(=O)NC2=O)cc1 (stereo unspecified) | -26.8% | -4.1% | -8.8% | 35.4% | -0.7% | -8.85%

Compound | growth inhibition [1] | growth inhibition [2] | growth inhibition [3] | growth inhibition [4] | growth inhibition [5] | growth inhibition [6]
O=C1Nc2ccccc2/C1=N\[O-].O=C1Nc2ccccc2/C1=N\[O-].[Cu+2] | -10.2% | -5.5% | -30.5% | -0.3% | -23.4% | -21.1%
CCS(=O)(=O)/C=C/c1cccnc1 | 0.45% | -4.8% | -11.4% | -51.5% | 3.05% | 9.5%
NC1=C(O)C(=O)C(c2ccccc2)O1 (stereo unspecified) | -29.2% | -12.2% | -4.15% | -24.2% | -8.9% | 2.5%
C/C(CC(=O)Nc1ccc(Cl)cc1)=N\NC(=O)C[n+]1ccccc1 | 1.35% | -17.6% | 11.2% | 16.6% | -12.5% | -8.6%
N#Cc1nnn2c1nc(N)c1c(Cl)cccc12 | 0.75% | -17.1% | -4.6% | -0.05% | -11.8% | -8.35%
CCOC(=O)N1C=Cc2c(c3ccccc3n2C)N1C(=O)OCC | 3.85% | 1% | 2.15% | -6.3% | 5.7% | -6.95%
COc1ccc(C(NC(=O)C[C@@H](C(=O)N(C)C(C)C(=O)O)N(C)C(=O)[C@@H]2CCCN2C(=O)[C@H](C(C)C)N(C)C(=O)C(C(C)C)N(C)C(=O)[C@H](Cc2ccccc2)N(C)C(=O)C(NC(=O)OC(C)(C)C)C(C)C)c2ccc(OC)cc2)cc1 (stereo partly specified) (Boc-[ξV][NMeF][ξNMeV][NMeV]P[NMeD](X15)[ξNMeA]-OH) | -30.5% | -23.9% | -20.9% | -7.45% | -6.25% | -31.4%
CC(C)(C(=O)O)C(=O)O | 6.9% | 3.25% | 0.6% | 8.2% | 21.4% | 3.1%
COc1ccc(NC(=O)Nc2cccc(Cl)c2C)c(OC)c1 | -0.9% | 9.3% | 32.8% | -3.15% | 9.85% | 5.6%
Cn1c2c(c(=O)c3c4[nH]c5c(c(=O)c4ccc31)CCCC5)CCCC2 | -10.2% | 3.7% | -15.1% | -5.65% | -4.95% | 3.6%
O=C(O[C@H]1[C@@H]2C=CO[C@@H](OC3OC(CO)C(O)C(O)C3O)[C@@H]2[C@@]2(CO)O[C@@H]12)c1ccc(O)c(O)c1 (stereo partly specified) | -20.3% | -40% | -4.6% | 3.1% | -8.35% | 0.4%
O=c1[nH]cnc2c1ncn2CCCCO | -0.15% | -5.25% | 1.6% | 2.7% | -0.05% | 10.4%
COC(=O)C(C(=O)c1ccccc1)C(C(=O)C(=O)Nc1ccc(OC)cc1OC)C(=O)C(=O)c1ccc(C)cc1 (stereo unspecified) | -1.3% | 10.8% | 3.7% | -3.9% | 2.85% | 19.6%
CC(C)CCNc1nc(N)[nH]c(=O)c1NC=O | -16.7% | 16.1% | -0.55% | 7.5% | 2.7% | -56.6%
CC(C)c1ccc2c(c1)CC[C@H]1[C@](C)(COCCC#N)CCC[C@]21C | -10.9% | -28.2% | -14.2% | -63.1% | -17.1% | -30%
COc1c2ccoc2cc2oc(=O)ccc12 | 10% | -7.1% | 12.8% | 14.3% | 22.4% | 20.4%
OC1c2c(ccc3ccccc23)CCC1N1CCCCC1 (stereo unspecified) | 12.6% | -4.45% | 0.9% | -34.5% | -13.4% | -5%
Cc1cc(-c2cc(C)c(N)cc2S(=O)(=O)O)c(S(=O)(=O)O)cc1N | -12.3% | -23.4% | -1.2% | -3.2% | 5.8% | 1.15%
O=C(c1ccccc1)c1ccc(OCCOc2ccc(C(=O)c3ccccc3)cc2)cc1 | -0.7% | -1.7% | 2.15% | -15.1% | 3.9% | -13.2%
Cc1cccc(C(=O)c2ccc(C)cc2C)c1 | 17.1% | 6.65% | -7.55% | 6.75% | -0.7% | 5.4%

Source: PubChem BioAssay (NCI)
